# Results published in PubChem BioAssay (NCI).
# About 83,000 compounds went through this panel and 20% of them were active in at least one assay; those are over-represented in the sample as a whole.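 A percent growth of 40 corresponds to 60% growth inhibition; 0 means no net growth; -100 means all cells died. Active threshold: below 10.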 The source made the active and inactive calls.
# Test system: MDA-MB-468 breast
# Assay: NCI-60 one-dose screen, 48 h (100 = growth as untreated, 0 = no growth, -100 = all killed)
# Conditions: 10 µM unless noted
row,Structure (SMILES),growth
1,C=C1CC[C@@H]2[C@](C)(COC(C)=O)[C@H](OC(C)=O)CC[C@@]2(C)[C@@H]1CC(Nc1ccc(S(=O)(=O)Nc2ccc(Cl)nn2)cc1)C1=CCOC1=O (stereo not given in full),-32.3% (active)
2,O=C(CCN1CCOCC1)Nc1cccc(-n2cc(-c3ccncc3)c(-c3ccc(Cl)c(O)c3)n2)c1,25.2% (inactive)
3,O=C(C[P+](c1ccccc1)(c1ccccc1)c1ccccc1)c1ccccc1,103% (inactive)
4,O=S(=O)(Oc1ccc(-c2ccc3sccc3c2)cc1)c1ccccc1,85.2% (inactive)
5,CCOC(=O)Nc1ccc2nc(N3CCCCCC3)sc2c1,-4.19% (active)
6,C(=N\Nc1nc(N/N=C/c2ccc3c(c2)OCO3)nc(N2CCCCC2)n1)/c1ccc2c(c1)OCO2,81.6% (inactive)
7,Nc1c(C(=O)Nc2ccccc2)sc2nc3c(cc12)CCCC3,31.1% (inactive)
8,Cc1ccc(C(C)C)cc1NC(=O)Nc1ccc([N+](=O)[O-])cc1,4.03% (active)
9,O=C1CS/C(=N\Nc2cc(=O)[nH]c3ccccc23)N1c1ccccc1,96.9% (inactive)
10,NC(=S)N/N=C1\CCCC(C(F)(F)F)C1 (stereo not given),31.3% (inactive)
11,CN1CCC(c2ccccc2)(c2ccccc2)C(=O)C1,-11.8% (active)
12,c1cnc2nc3c(cc2c1)oc1ccccc13,81% (inactive)
13,COC(=O)c1c2c(c(C)[n+]([O-])c1C)C(=O)C(NCc1cccc(Cl)c1)=CC2=O,-26.3% (active)
14,COc1ccc(-c2nc(/C=C3/C(=O)Nc4ccc(F)cc43)c3ccccn23)cc1,105% (inactive)
15,O=C(CN1CCN(C(=O)c2ccccc2)CC1)Nc1ccccc1SCc1ccccc1,56.4% (inactive)
